The results in this text go back to PubChem BioAssay.

Results filed as inconclusive are left out. The source made the active and inactive calls. Unless noted, cut-off not given; nearly all actives show AC50 up to about 26 µM.

Experiment [1] in a line: growth inhibition of DIPG glioma cells, dose response, cell-based, SU-DIPG-XVII, MIPE5.0, CellTiter-Glo, qHTS (AID 1347060).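 On AC50: cells exposed to compound for 48 hours before viability readout.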 As to conditions: SU-DIPG-XVII viability, CellTiter-Glo ATP luminescence.
A short description of experiment [2]: growth inhibition of DIPG glioma cells, dose response, cell-based, SU-DIPG-XIII, MIPE4.0, CellTiter-Glo, qHTS (AID 1347061; cut-off not given, nearly all actives have AC50 up to about 37 µM;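 further: cells exposed to compound for 48 hours before readout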). The note with it: SU-DIPG-XIII viability, CellTiter-Glo ATP luminescence.
The nature of experiment [3]: growth inhibition of DIPG glioma cells, dose response, cell-based, JHH-DIPG-1, MIPE4.0, CellTiter-Glo, qHTS (AID 1347062; cut-off not given, nearly all actives have AC50 up to about 27 µM;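 on AC50: cells exposed to compound for two days before readout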). The note with it: JHH-DIPG-1 viability, CellTiter-Glo ATP luminescence.
The nature of experiment [4]: growth inhibition of DIPG glioma cells, dose response, cell-based, SU-DIPG-IV, MIPE4.0, CellTiter-Glo, qHTS (AID 1347063; cut-off not given, nearly all actives have AC50 up to about 30 µM;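 further: compound exposure lasted 48 hours before the viability readout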). As to conditions: SU-DIPG-IV viability, CellTiter-Glo ATP luminescence.
Experiment [5] in a line: growth inhibition of DIPG glioma cells, dose response, cell-based, SU-DIPG-XIII, MIPE5.0, CellTiter-Glo, qHTS (AID 1347064; cut-off not given, nearly all actives have AC50 up to about 23 µM;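 on AC50: cells exposed to compound for 48 hours before the viability read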). The note with it: SU-DIPG-XIII viability, CellTiter-Glo ATP luminescence.
The nature of experiment [6]: viability loss in pontine glioma line – cell-based, SU-DIPG-XXV, MIPE5.0, CellTiter-Glo, qHTS, dose response (AID 1347065).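 Further: cells exposed to compound for 48 hours before ATP readout.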 As to conditions: CellTiter-Glo ATP luminescence.
Experiment [7] is described as follows: SU-DIPG-VI glioma cell viability, MIPE4.0 library, CellTiter-Glo luminescence, qHTS (AID 1347066; cut-off not given, nearly all actives have AC50 up to about 30 µM;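 further: cells exposed to compound for 48 hours before readout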). The note with it: CellTiter-Glo ATP luminescence.
Experiment [8] in a line: JHH-DIPG-1 glioma cell viability, MIPE5.0 library, CellTiter-Glo luminescence, qHTS (AID 1347067).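 Further: cells exposed to compound for 48 hours before readout.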 As to conditions: JHH-DIPG-1 glioma viability, CellTiter-Glo ATP luminescence.
Experiment [9] is described as follows: SU-DIPG-XXV glioma cell viability, MIPE5.0 library, qHTS (AID 1347068; cut-off not given, nearly all actives have IC50 up to about 30 µM;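 on IC50: cells exposed to compound for 48 hours before viability readout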).
A short description of experiment [10]: sensitizers of A549 cells to miR-34 induction, primary screen, imaging, A549 dox-inducible miR-34, nuclei and caspase counts (AID 1347080;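 active means compounds whose cell count with miR-34 switched on is under 0.7 times the count with it off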). As to conditions: A549 miR-34 inducible, Hoechst nuclei count, 48 h.
The nature of experiment [11]: modifiers of HSF1 nuclear foci, imaging, Selleck Cancer Library (AID 1347162; in the data active means plate-normalised HSF1 focus index below about 0.46). The note with it: human cells, at 10 µM; SSMD: measured here: HSF1 foci SSMD mean; cell count: measured here: cell number; plate-normalised HSF1 focus index: stronger effect = lower value.
The nature of experiment [12]: survival rescue of mitochondrial mutant cells in low glucose, primary screen, MELAS cybrids, Rieske KO mouse fibroblasts, CellTiter-Glo (AID 1508586;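 active means mean z-score across replicates of 1.96 or higher in either the MELAS or the Rieske mutant cell line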;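 further: z relative to plate mean and SD of compound and empty wells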).

In the case of `COc1cc(=C2C=c3ccccc3=N2)[nH]/c1=C/c1[nH]c(C)cc1C`, the AC50 was 6610 nM (active) in experiment [1]; 14800 nM (active) in experiment [2]; 4690 nM (active) in [3]; 5900 nM (active) in [4]; 3320 nM (active) in experiment [5]; 2090 nM (active) in experiment [6]. Also, the AC50 in experiment [7] is 2640 nM (active); in experiment [8] it was 5900 nM (active). Further, in experiment [9], the IC50 was 16600 nM (active).

On to `Nc1nc(-c2nn(Cc3ccccc3F)c3ncccc23)nc(N)c1N1CCOCC1`, for which the result in experiment [1], in experiment [2], in experiment [3], in [4], in [5] and in [6] was inactive. The result in [7], in experiment [8] and in [9] was inactive.

On to `Cc1cnc(Nc2ccc(F)cc2Cl)nc1-c1c[nH]c(C(=O)N[C@H](CO)c2cccc(Cl)c2)c1`, for which the AC50 in [1] is 1320 nM (active); in experiment [2], 18700 nM (active); in experiment [3], 833 nM (active); in experiment [4], 469 nM (active); in experiment [5], 1320 nM (active); in experiment [6], 2090 nM (active). Further, the AC50 is 18700 nM (active) in [7] and 833 nM (active) in experiment [8]. For the same molecule, the IC50 in experiment [9] is 9340 nM (active).

For the molecule `C[C@@]12O[C@@H](C[C@]1(O)CO)n1c3ccccc3c3c4c(c5c6ccccc6n2c5c31)CNC4=O`, the AC50 was 2950 nM (active) in experiment [1]; 4690 nM (active) in experiment [2]; 2960 nM (active) in experiment [3]; 8330 nM (active) in [4]; 1320 nM (active) in experiment [5]; 186 nM (active) in experiment [6]. The AC50 in [7] was 8330 nM (active); in experiment [8] it was 1860 nM (active). Moreover, in experiment [9], the IC50 is 2630 nM (active).

For `c1cc(CN2CCCNCCNCCCNCC2)ccc1CN1CCCNCCNCCCNCC1`, the molecule was called inactive in experiment [1], in [2], in [3], in experiment [4], in experiment [5] and in experiment [6]. Besides, the molecule was called inactive in experiment [7], in [8] and in [9].

As to `OC[C@H]1O[C@@H](n2cnc3c2NC=NC[C@H]3O)C[C@@H]1O`, the molecule was classed as inactive in experiment [1], in experiment [2], in [3], in experiment [4], in experiment [5] and in [6]. In addition, the call in experiment [7], in experiment [8] and in experiment [9] was inactive.

Turning to `O=C(NCCS(=O)(=O)c1ccc(C(F)(F)F)cn1)c1ccc(Cl)cc1`, the molecule was classed as inactive in experiment [1], in experiment [2], in experiment [3], in experiment [4], in experiment [5] and in experiment [6]. For the same molecule, the molecule was classed as inactive in [7], in experiment [8] and in [9]. In addition, the fold change was 0.87 (inactive) in [10] (stronger effect = lower value, cell number ratio, induced over uninduced) and 0.351 in experiment [10] (measured here: relative caspase fold change +Dox/-Dox). In addition, the cell count amounted to 7940 in experiment [10] (measured here: total cells with miR-34 induction, stronger effect = lower value); 9120 in experiment [10] (measured here: total cells without miR-34 induction); 7080 in [11]. Also, the SSMD in experiment [11] turned out to be 3.34. The plate-normalised HSF1 focus index in experiment [11] is 1.2 (inactive). Besides, the z-score in [12] (MELAS cybrid survival, CellTiter-Glo 48 h, stronger effect = higher value) was -0.369 (inactive); in experiment [12] (Rieske KO mouse fibroblast survival, CellTiter-Glo 72 h), 0.00298.
